# Source: PubChem BioAssay (NCATS)
# Inconclusive results are not listed. A number with no mark means an inactive call. Activity calls are given as the source filed them. Calls come from the whole dose curve; as a rule, active = well fitted curve in the direction sought with a large enough effect; inconclusive = small, poorly fitted or top-dose-only effect, or another doubt; inactive = no such curve, though single readings can be large; an effect the other way counts as inactive or inconclusive.
# Tests used:
# [1] = Quantitative High-Throughput drug screen in 47 multiple myeloma cell lines against the NCATS MIPE library collection: KMS12BM_JCRB cell viability assay (AID 1918971); note: nearly all actives have a fitted effect of over 35% in size; note: potency is the fitted concentration of half-maximal effect
# Procedure, shortened: (§1)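 Inhibition of cell viability is measured here. Each line was plated at 500 cells per well, treated with MIPE 4.0 drugs, kept 48 hours at 37C, then assayed for ATP content by CellTiter-Glo luminescence.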
# [2] = Quantitative High-Throughput drug screen in 47 multiple myeloma cell lines against the NCATS MIPE library collection: KMS12PE_JCRB cell viability assay (AID 1918972); note: nearly all actives have a fitted effect of over 30% in size; note: potency is the fitted concentration of half-maximal effect;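 for viability: 100% = DMSO only wells and 0% = wells with media alone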
# Procedure, shortened: as §1
# [3] = Quantitative High-Throughput drug screen in 47 multiple myeloma cell lines against the NCATS MIPE library collection: KMS26_JCRB cell viability assay (AID 1918975); note: nearly all actives have a fitted effect of over 45% in size; note: potency is the fitted concentration of half-maximal effect;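 for viability (% of DMSO): 100% = DMSO-treated wells and 0% = wells with media only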
# Procedure, shortened: as §1
# [4] = Quantitative High-Throughput drug screen in 47 multiple myeloma cell lines against the NCATS MIPE library collection: MOLP8_DSMZ cell viability assay (AID 1918977);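 note: 100% = DMSO-only wells and 0% = media-only wells without cells; nearly all actives have a fitted effect of over 45% in size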
# Procedure, shortened: (§2)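 ATP-based luminescence (CellTiter-Glo, 5 min RT incubation) quantified surviving cells following two days' treatment with MIPE 4.0 agents at 37 °C, 5% CO2.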
# [5] = Quantitative High-Throughput drug screen in 47 multiple myeloma cell lines against the NCATS MIPE library collection: NCIH929_DSMZ cell viability assay (AID 1918978); note: nearly all actives have a fitted effect of over 35% in size; note: potency is the fitted concentration of half-maximal effect
# Procedure, shortened: as §2
# [6] = Quantitative High-Throughput drug screen in 47 multiple myeloma cell lines against the NCATS MIPE library collection: OCIMY1_PLB cell viability assay (AID 1918979);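 note: 100% = DMSO-only wells and 0% = cell-free media-only wells; nearly all actives have a fitted effect of over 35% in size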
# Procedure, shortened: as §2
# [7] = Quantitative High-Throughput drug screen in 47 multiple myeloma cell lines against the NCATS MIPE library collection: MM1R_ATCC cell viability assay (AID 1918981); note: nearly all actives have a fitted effect of over 35% in size; note: potency is the fitted concentration of half-maximal effect
# Procedure, shortened: as §2
# [8] = Quantitative High-Throughput drug screen in 47 multiple myeloma cell lines against the NCATS MIPE library collection: LP1_DSMZ cell viability assay (AID 1918982); note: nearly all actives have a fitted effect of over 35% in size; note: potency is the fitted concentration of half-maximal effect
# Procedure, shortened: as §2
# [9] = Quantitative High-Throughput drug screen in 47 multiple myeloma cell lines against the NCATS MIPE library collection: KMS34_JCRB cell viability assay (AID 1918985); note: nearly all actives have a fitted effect of over 40% in size; note: potency is the fitted concentration of half-maximal effect
# Procedure, shortened: as §2
# [10] = Quantitative High-Throughput drug screen in 47 multiple myeloma cell lines against the NCATS MIPE library collection: OCIMY7_PLB cell viability assay (AID 1918987); conditions: OCI-MY7 myeloma viability, CellTiter-Glo ATP, 48 h; viability (% of DMSO): at 45.8 µM (top of the series); note: nearly all actives have a fitted effect of over 65% in size; note: potency is the fitted concentration of half-maximal effect
# Procedure, shortened: as §2
# [11] = Quantitative High-Throughput drug screen in 47 multiple myeloma cell lines against the NCATS MIPE library collection: OCIMY5_PLB cell viability assay (AID 1918988); note: nearly all actives have a fitted effect of over 65% in size; note: potency is the fitted concentration of half-maximal effect
# Procedure, shortened: as §2
# [12] = Quantitative High-Throughput drug screen in 47 multiple myeloma cell lines against the NCATS MIPE library collection: SKMM1_PLB cell viability assay (AID 1919863); conditions: SKMM1 myeloma viability, CellTiter-Glo ATP, 48 h; viability: active compounds read low; note: nearly all actives have a fitted effect of over 35% in size; note: potency is the fitted concentration of half-maximal effect
# Procedure, shortened: as §2
# [13] = Quantitative High-Throughput drug screen in 47 multiple myeloma cell lines against the NCATS MIPE library collection: MM1S_ATCC cell viability assay (AID 1918980); note: nearly all actives have a fitted effect of over 45% in size; note: potency is the fitted concentration of half-maximal effect;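 for viability (% of control): 100% = wells with DMSO only and 0% = wells with media only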
# Procedure, shortened: as §2
# [14] = Quantitative High-Throughput drug screen in 47 multiple myeloma cell lines against the NCATS MIPE library collection: KMS28PE_JCRB cell viability assay (AID 1918983); note: nearly all actives have a fitted effect of over 35% in size; note: potency is the fitted concentration of half-maximal effect
# Procedure, shortened: as §2
# [15] = Quantitative High-Throughput drug screen in 47 multiple myeloma cell lines against the NCATS MIPE library collection: OPM1_PLB cell viability assay (AID 1918989); note: nearly all actives have a fitted effect of over 40% in size; note: potency is the fitted concentration of half-maximal effect;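 for viability (% of control): 100% = DMSO-only wells and 0% = media-only wells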
# Procedure, shortened: as §2
# [16] = Quantitative High-Throughput drug screen in 47 multiple myeloma cell lines against the NCATS MIPE library collection: U266_ATCC cell viability assay (AID 1919864); note: nearly all actives have a fitted effect of over 35% in size; note: potency is the fitted concentration of half-maximal effect
# Procedure, shortened: as §2
# [17] = Quantitative High-Throughput drug screen in 47 multiple myeloma cell lines against the NCATS MIPE library collection: MMM1_PLB cell viability assay (AID 1918976)
# Procedure, shortened: as §2
# [18] = Quantitative High-Throughput drug screen in 47 multiple myeloma cell lines against the NCATS MIPE library collection: L363_DSMZ cell viability assay (AID 1918984); conditions: L363 myeloma viability, CellTiter-Glo ATP luminescence, 48 h; viability (% of control): at 45.8 µM (top of the series); note: potency is the fitted concentration of half-maximal effect; nearly all actives have a fitted effect of over 40% in size
# Procedure, shortened: as §2
Structure (SMILES),Potency [1],Potency [2],Potency [3],Potency [4],Potency [5],Potency [6],Potency [7],Potency [8],Potency [9],Potency [10],Potency [11],viability [12] [%],Potency [13],Potency [14],Potency [15],Potency [12],Potency [16],Potency [17],Potency [18]
CNC1[C@H](O)C(O[C@@H]2C(O)C(O[C@H]3O[C@H]([C@@H](C)NC)CC[C@H]3N)[C@@H](N)C[C@H]2N)OC[C@]1(C)O (stereo partly drawn),inactive,inactive,inactive,inactive,inactive,inactive,inactive,inactive,inactive,inactive,inactive,103,,,,,,,
CN[C@H]1[C@@H](O[C@@H]2[C@H](O[C@@H]3[C@@H](O)[C@@H](O)[C@@H](N=C(N)N)[C@@H](O)[C@@H]3N=C(N)N)O[C@H](C)[C@@]2(O)C=O)O[C@@H](CO)[C@@H](O)[C@H]1O,inactive,inactive,inactive,,inactive,,inactive,inactive,inactive,,,,inactive,inactive,inactive,0.946 µM (active),inactive,,
CC=C(C(=CC)c1ccc(O)cc1)c1ccc(O)cc1,16.6 µM (active),16.6 µM (active),,inactive,inactive,inactive,,,,,16.6 µM (active),,11.8 µM (active),inactive,,,,16.6 µM (active),13.2 µM (active)
O=C(O)Cc1cccc(OCCCN(Cc2cccc(C(F)(F)F)c2Cl)CC(c2ccccc2)c2ccccc2)c1,3.32 µM (active),inactive,,,18.7 µM (active),inactive,,,,13.2 µM (active),,,20.9 µM (active),23.5 µM (active),,,,6.62 µM (active),
Oc1ccc(C=Cc2cc(O)cc(O)c2)cc1,33.2 µM (active),inactive,,,inactive,inactive,16.6 µM (active),,5.26 µM (active),,13.2 µM (active),,18.7 µM (active),inactive,inactive,,,16.6 µM (active),
C[C@]12C=CC(=O)C=C1CC[C@@H]1[C@@H]2[C@@H](O)C[C@@]2(C)[C@@H]1CC[C@]2(O)C(=O)CO,11.8 µM (active),inactive,,,2.35 µM (active),inactive,6.62 µM (active),0.0469 µM (active),0.187 µM (active),,,,5.26 µM (active),inactive,,,inactive,0.166 µM (active),
CC(C)(O)CC(=O)NCCn1ccc2ncnc(Nc3ccc(Oc4cccc(C(F)(F)F)c4)c(Cl)c3)c21,23.5 µM (active),5.9 µM (active),26.4 µM (active),,26.4 µM (active),inactive,,,23.5 µM (active),13.2 µM (active),1.18 µM (active),,0.332 µM (active),26.4 µM (active),26.4 µM (active),23.5 µM (active),16.6 µM (active),20.9 µM (active),
